# PTPN22 act: LYP phosphatase activators, primary screen, biochemical, DiFMUP fluorescence, 2 µM; Tyrosine-protein phosphatase non-receptor type 22 (Homo sapiens), Q9Y2R2; 96,000 compounds, 0.11% hits; recombinant LYP; 0 = plate median, 100 = signal doubled; activation, % at 2 µM;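 active = activation at 2 µM above a set limit, the mean plus 5 SD, cut at about 37% in these data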
# LYP inh 2: PTPN22 phosphatase inhibitors, primary screen, biochemical, DiFMUP fluorescence, 2 µM. recombinant LYP catalytic domain. inhibition, % at 2 µM. 96,000 compounds, 0.21% hits. AID 640, 2007;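 active = inhibition at 2 µM at or above a set limit, the screen mean plus 3 SD, cut at about 24% in these data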;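 note: 0% = DMSO with enzyme and 100% = enzyme fully blocked by orthovanadate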
# FXIa mix inh: FXIa protease inhibitors in compound pools, primary screen, biochemical, 10-compound mixtures; Coagulation factor XI (Homo sapiens), P03951; purified FXIa, fluorogenic substrate, pooled mixtures; inhibition, % at 5 µM; 62,000 compounds, 0.19% hits;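 note: each value is inhibition by a whole ten-compound pool holding the compound; 0% = enzyme with no mixture and 100% = wells lacking enzyme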
# Cdc25B block: inhibitors of Cdc25B phosphatase catalytic domain, primary screen, biochemical, OMFP fluorescence. M-phase inducer phosphatase 2 (Homo sapiens), P30305. recombinant Cdc25B, OMFP fluorescence Ex485/Em525. inhibition, %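 (compounds tested at 10 µM final in the well)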. 65,000 compounds, 0.1% hits. AID 368, 2006; in the data active = inhibition above about 50%
# Target sequence (P30305 whole entry, looked up, the tested form may be a part): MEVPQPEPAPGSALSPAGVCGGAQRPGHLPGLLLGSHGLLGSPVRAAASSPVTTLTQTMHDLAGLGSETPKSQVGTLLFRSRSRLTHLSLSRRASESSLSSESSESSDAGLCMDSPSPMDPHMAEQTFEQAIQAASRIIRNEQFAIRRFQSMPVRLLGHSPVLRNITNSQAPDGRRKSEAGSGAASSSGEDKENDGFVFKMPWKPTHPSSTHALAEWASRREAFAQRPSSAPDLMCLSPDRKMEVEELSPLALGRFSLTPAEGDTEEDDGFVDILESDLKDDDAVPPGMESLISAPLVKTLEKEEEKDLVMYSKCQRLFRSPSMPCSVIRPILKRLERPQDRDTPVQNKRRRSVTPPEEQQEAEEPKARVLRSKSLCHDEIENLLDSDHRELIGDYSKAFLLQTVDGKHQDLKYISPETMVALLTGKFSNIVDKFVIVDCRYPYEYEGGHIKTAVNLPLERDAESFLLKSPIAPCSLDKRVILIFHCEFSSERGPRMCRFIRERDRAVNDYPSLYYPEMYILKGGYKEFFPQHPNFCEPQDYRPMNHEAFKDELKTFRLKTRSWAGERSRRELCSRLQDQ
# FXIIa inh mix: human factor XIIa inhibitors, primary screen, biochemical, pooled compound mixtures, fluorogenic substrate; inhibition, % at 5 µM; 62,000 compounds, 0.2% hits; purified FXIIa; Coagulation factor XII (Homo sapiens), P00748; AID 684, 2007;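 note: 0% = enzyme without compound and 100% = no enzyme blank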
# DUSP1 inh: MKP-1 phosphatase inhibitors, primary screen, biochemical, in vitro; recombinant MKP-1, OMFP hydrolysis fluorescence; inhibition, %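 (compounds tested at a single concentration somewhere between 10 and 100 µM)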; 65,000 compounds, 0.15% hits; Dual specificity protein phosphatase 1 (Homo sapiens), P28562;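 active = inhibition above about 50%, limit read from the data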;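 note: 0% = DMSO max control wells and 100% = wells with enzyme stopped by NaOH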
# The depositor's hits bear a star; . = no result given. Rows were chosen to be rich in hits. Some 0.63% of all compounds tested hit in one or more screens of this group. Cut-off read from the data, not from the text of the source, unless noted: active = inhibition above about 20% (passing the limit was not always enough); inactive = the rest.
SMILES,PTPN22 act,LYP inh 2,FXIa mix inh,Cdc25B block,FXIIa inh mix,DUSP1 inh
COc1ccc(-c2nnc3sc(-c4c(OC)cccc4OC)nn23)cc1,.,.,12.3,9.5,-1.4,-9.4
COc1cc(-c2nnc(SCc3cc(=O)oc4cc(O)c(O)cc34)o2)cc(OC)c1OC,-31.9,30.9*,.,.,.,.
O=C(CSc1ncn[nH]1)Nc1ccc(S(=O)(=O)N2CCCC2)cc1,1.9,-3.5,.,.,.,.
CN(C)CCCNS(=O)(=O)c1ccc(Oc2ncc(C(F)(F)F)cc2Cl)cc1,15.1,-13.4,.,.,.,.
Cn1c(-c2nonc2NC(=O)c2ccc(C(C)(C)C)cc2)nc2ccccc21,.,.,6.5,-5.1,9.7,4.3
Cc1ccc(-n2c(=O)cc(N3CCN(C(=O)c4ccco4)CC3)[nH]c2=O)cc1,.,.,3.4,-3.7,-1.0,11.5
Cc1cc(C(=O)COC(=O)c2ccccc2O)c(C)n1Cc1cccs1,3.7,-3.1,.,.,.,.
CCOC(=O)c1cc(NC(=O)Nc2ccc(OC)c(OC)c2)c(C)nc1C,2.6,-8.0,28.7*,-5.9,8.9,5.1
Cc1nc2c(c(=O)n1CC1CCCO1)c1nc3ccccc3nc1n2Cc1ccc2c(c1)OCO2 (stereo unspecified),.,.,.,11.9,.,8.7
CC(C)(C)C(=O)c1sc(Nc2ccccc2)nc1N,-1.6,1.1,7.4,-12.6,7.2,84.6*
CCNC(=S)NNC(=O)c1cccn(Cc2ccc(Cl)cc2)c1=O,-41.0,42.4*,.,.,.,.
O=C(c1ccc(CNc2c(NC3CCCCC3)c(=O)c2=O)cc1)N1CCc2ccccc21,-17.9,15.5,.,.,.,.
Cc1ccc(-c2n[nH]c(=S)n2/N=C/C=C\c2ccccc2[N+](=O)[O-])cc1,-15.3,17.7,.,.,.,.
Cc1nc2sc(C(c3ccccc3)N3CCN(c4ccccc4F)CC3)c(O)n2n1 (stereo unspecified),0.3,-3.4,-5.2,6.3,7.5,15.5
Nc1nnc(SCC(=O)Nc2ccc3c(c2)OCCO3)s1,-5.8,3.4,.,.,.,.
COc1ccc(NS(=O)(=O)c2cccc(-c3nnc(-c4ccccc4)o3)c2)cc1,2.7,-2.1,.,.,.,.
O=C(COc1ccccc1C(=O)N/N=C\c1ccc(O)c(O)c1)N/N=C/c1ccc(O)c(O)c1,-27.8,31.5*,.,.,.,.
O=C(N/N=C/c1cccc([N+](=O)[O-])c1)c1cc2c(ccc3ccccc32)o1,-33.7,35.4*,.,.,.,.
CCCn1c(NCc2cc(C)ccc2O)nc2ccccc21,-2.2,0.8,-0.2,-6.9,2.5,-14.2
COC(=O)CCC(=O)Oc1ccc(OC(=O)CCC(=O)OC)cc1,.,.,-9.5,59.4*,-5.6,56.2*
COc1ccc(-c2c[n+]3c4n2CCCCC4=C(c2ccc(Br)cc2)C3)cc1,-1.7,1.0,.,.,.,.
CCC(C)[C@@H](NC(=O)OC(C)(C)C)c1nnc(S(=O)(=O)Cc2cccc(C)c2)o1 (stereo partly specified),0.0,-2.8,20.8*,-6.0,11.6,17.6
COC(=O)C1=C(C)N(C)C(C)=C(C(=O)OC)C1c1ccccc1C,-9.9,9.3,23.6*,-10.9,2.5,3.8
CCCc1[nH]nc2c1C(c1cn[nH]c1-c1ccc(F)cc1)C(C#N)=C(N)O2 (stereo unspecified),.,.,21.1*,5.1,0.7,0.3
CC(C)(C)OC(=O)N[C@@H](Cc1ccccc1)c1nnc(S(=O)(=O)Cc2ccccc2)o1,-5.5,5.2,8.2,-28.8,-3.3,-2.3
SMILES,PTPN22 act,LYP inh 2,FXIa mix inh,Cdc25B block,FXIIa inh mix,DUSP1 inh
O=C(OCc1ccccc1)C1CCCN1C(=O)c1ccccc1[N+](=O)[O-] (stereo unspecified),9.3,-5.4,.,.,.,.
Cc1cc(-c2csc(N)n2)c(C)n1CCC(C)C,-28.6,28.2*,.,.,.,.
O=C1c2ccccc2C(=O)N1CCCCN1CCN(CCCCN2C(=O)c3ccccc3C2=O)CC1,-5.4,3.7,5.4,-14.0,0.2,-2.7
COc1cccc(-c2nnn(CC(=O)NC3CCCC3)n2)c1OC,0.2,0.4,21.9*,1.6,5.9,-15.2
Cc1cccc(Nc2ncnc3nc[nH]c23)c1,2.5,-5.0,0.3,0.1,-11.7,2.3
O=CN(Cc1ccco1)C1(C(=O)NC2CCCCC2)CCCCC1,5.3,-5.7,9.2,-7.1,32.8*,-15.3
CCOC(=O)c1c(C)oc2c1c(/C=N/c1ccccn1)c(O)c1ccccc12,.,.,9.2,-20.1,69.1*,14.9
O=C(CSC1=NCCN1)C1COc2ccccc2O1 (stereo unspecified),.,.,3.3,-5.6,6.0,5.4
CCOC(=O)c1c(NC(=O)c2ccco2)n(C2CCCCC2)c2nc3ccccc3nc12,5.2,-1.2,.,.,.,.
COc1cc(C)nc(N2CCCC(C(=O)Nc3cccc(Cl)c3C)C2)n1 (stereo unspecified),.,.,21.2*,-8.6,4.1,9.7
CC1CCCCN1CCNC(=O)C1CCN(S(=O)(=O)N2CCCCC2)CC1 (stereo unspecified),-1.1,-2.0,-2.9,-3.9,20.6*,20.1
Cc1cccc(N(C(=O)c2ccc(Cl)cc2)C2CS(=O)(=O)CC2OC(=O)c2ccc(Cl)cc2)c1 (stereo unspecified),-20.8,24.9*,.,.,.,.
COc1ccc(-c2nc(SC)n(C(=O)c3ccco3)n2)cc1,4.0,-8.0,23.8*,-4.2,4.2,6.7
Cc1cc[n+](-c2nc([O-])n(-c3ccccc3)c2C=O)cc1,-1.0,0.6,.,.,.,.
Cc1cc(C(F)F)n2ncc(C(=O)O)c2n1,5.2,-0.9,.,.,.,.
COC(=O)CP(=O)(c1ccccc1)c1ccccc1,-3.5,6.6,.,.,.,.
O=C(NCCc1ccccc1)c1noc2c1CCc1ccccc1-2,4.5,-6.4,36.3*,-2.2,7.9,26.8
O=C1NCCCc2nc(Oc3ccccc3)sc21,5.3,-5.7,4.6,5.4,-13.9,-2.0
COc1ccc(CONS(=O)(=O)c2ccc(NC(C)=O)cc2)cc1Cl,-0.3,4.3,.,.,.,.
COc1ccccc1C1NC(=O)NC(C)=C1C(C)=O (stereo unspecified),-1.1,0.0,11.6,9.5,71.6*,1.6
CCOC(=O)c1c(N2C(=O)Nc3cc(Cl)c(Cl)cc3N2O)sc2c1CCCCC2,-30.0,32.2*,.,.,.,.
CCCCCCCCC/C(=N\O)c1ccccn1,-26.2,28.3*,.,.,.,.
O=c1cc(N2CCC(Cc3ccccc3)CC2)[nH]c(=O)n1C1CCCCC1,11.1,-10.4,-0.7,10.9,3.1,-2.6
CC(=O)N(Cc1ccco1)C1(C(=O)NC2CCCC2)CCCCC1,-8.8,8.0,.,.,.,.
O=c1c(-c2ccco2)[n+]([O-])c2ccccc2n1OCc1ccccn1,-7.1,6.8,29.5*,4.7,-16.3,12.1
COc1ccc(S(=O)(=O)Nc2ccc(S(=O)(=O)N3CCCC3)cc2)cc1,3.7,-1.5,.,.,.,.
CC(=O)NC1CC2CCCC(C1)N2C(=O)Nc1ccccc1 (stereo unspecified),-58.8,59.5*,.,.,.,.
BrC(=C\c1ccccc1)/C=N/N1CCN(c2ccccn2)CC1,3.3,2.0,.,.,.,.
Cc1nn(C(C)C(=O)N2CCCCC2)c(=O)c2c1sc1ccccc12 (stereo unspecified),-5.0,5.3,1.5,-8.0,30.5,67.0*

# From PubChem
